# Experimental data: PubChem BioAssay (NCATS)
# Where “and” joins values, the source holds several entries; their conditions need not be identical. Identical values can stand only once. Records with an inconclusive call do not appear. Values without a mark were called inactive. Calls of active or inactive are those of the source. Calls follow the shape of the dose curve; as a rule, active = well fitted activation curve with a large enough effect; inconclusive = small, poorly fitted or top-dose-only effect; inactive = no such curve, though single readings can be large or run the other way.
# Biological target: Cellular tumor antigen p53 (Homo sapiens) (UniProt P04637)
# Assay: Primary qHTS for small molecule compounds that upregulate eGFP-tagged delta133p53alpha (in N-terminal) cells. (AID 2060322); also: nearly all actives have a fitted effect of over 75% in size;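 as to activation: series mostly up to about 56 µM; 0% = DMSO vehicle and 100% = reference activator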
# Details: NCI-H358 eGFP-delta133p53alpha fluorescence, 24 h; activation: active compounds read high
# How it was run: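 NCI-H358 cells pre-induced 24 h with 10 ng/ml doxycycline for eGFP-delta133p53alpha, plated dox-free and exposed 24 h at 37C to titrated compounds. Fixed, Hoechst-stained; gated GFP peak intensity by laser scanning cytometry, normalized to DMSO (0%) and 57.5 uM 5-azacytidine (100%).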
# Potency is read from the fitted curve at half-maximal effect.
# Sequence of Cellular tumor antigen p53 (Homo sapiens) (P04637 whole entry, looked up): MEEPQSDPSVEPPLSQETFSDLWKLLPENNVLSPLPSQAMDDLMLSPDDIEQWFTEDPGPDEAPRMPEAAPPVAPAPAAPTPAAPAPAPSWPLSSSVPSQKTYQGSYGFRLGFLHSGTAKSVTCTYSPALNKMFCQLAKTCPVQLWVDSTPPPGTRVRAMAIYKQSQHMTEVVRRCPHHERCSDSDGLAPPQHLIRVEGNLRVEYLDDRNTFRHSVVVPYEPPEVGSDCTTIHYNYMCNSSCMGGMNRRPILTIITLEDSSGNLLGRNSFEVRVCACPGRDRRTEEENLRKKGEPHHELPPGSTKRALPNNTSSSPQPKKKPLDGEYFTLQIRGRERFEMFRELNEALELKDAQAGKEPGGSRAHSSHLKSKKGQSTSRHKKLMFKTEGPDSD
Compound,activation,Potency
C[C@@H]1CC2=CC(=O)CC[C@@H]2[C@H]2CC[C@@]3(C)[C@@H](CC[C@]3(C)O)[C@@H]21,-3.35%,
c1ccc2c(c1)sc1ccccc12,-5.02%,
O=C(O)c1ccc(=O)[nH]c1,11.9%,
O=[N+]([O-])c1ncc[nH]1,15.2%,
C[C@@H]1CN(C2CCC(C#N)(c3ccc(F)cc3)CC2)CC[C@]1(C(=O)O)c1ccccc1 (stereo not given in full),10.7%,
COc1cccc([C@@]2(O)CCCC[C@@H]2CN(C)C)c1,13.4%,
Cc1nnc2n1-c1sc(CCC(=O)N3CCOCC3)cc1C(c1ccccc1Cl)=NC2,-12.6%,
CCCN1CCO[C@@H]2c3cc(O)ccc3OC[C@@H]21,15.2%,
COC1CC(=C(c2cccs2)c2cccs2)C[N+](C)(C)C1 (stereo not given),-5.86%,
CC(C)=CC1C(C(=O)OCc2cccc(Oc3ccccc3)c2)C1(C)C (stereo not given),25.4%,
C[N+](C)(C)CCOC(=O)C(O)(c1ccccc1)c1ccccc1,16.4%,
CCC(=O)O[C@@H]1C=C2CCC3C(CCC4(C)C3CC[C@@H]4OC(=O)CC)C2CC1 (stereo not given in full),6.21%,
Oc1ccc(Cl)cc1,-7.34%,
O=[N+]([O-])c1cc([As](=O)(O)O)ccc1O,9.21%,
CCOCCOC(C)=O,-27.7%,
CN1CCC(N(Cc2ccccc2)c2ccccc2)CC1,10.7%,
O=C1c2ccccc2C(=O)C1C(=O)C(c1ccccc1)c1ccccc1,24.3%,
S=C(SSC(=S)N1CCCCC1)N1CCCCC1,-16.7%,
COc1cc(N)c(Cl)cc1C(=O)NC1CN2CCC1CC2 (stereo not given),10.7%,
CCC(=O)C(CCN(C)C)(c1ccccc1)c1ccccc1,,13.8 µM (active)

Compound,activation,Potency
CC(C)N[C@@H]1CCn2c(=O)[nH]c3cccc(c32)[C@@H]1O,13.7%,
c1cc2c(cc1[C@H]1OC[C@H]3[C@H]1CO[C@H]3c1ccc3c(c1)OCO3)OCO2,13.9%,
Cc1cc(O)ccc1Cl,-17.5%,
Cc1c(C(=O)c2cccc3ccccc23)c2cccc3c2n1[C@H](CN1CCOCC1)CO3,12.1%,
CC#C[C@]1(O)CC[C@H]2[C@@H]3C[C@H](C)C4=CC(=O)CC[C@]4(C)[C@H]3CC[C@@]21C,-4.18%,
CCCCCCCCCCCC[N+](C)(C)CCOc1ccccc1,,21.9 µM (active)
O=C(NC(=O)c1c(F)cccc1F)Nc1cc(Cl)c(OC(F)(F)C(F)C(F)(F)F)cc1Cl (stereo not given),-13.4%,
NC(=O)CS(=O)C(c1ccccc1)c1ccccc1 (stereo not given),-6.21%,
CC1=C2C[C@@H]3[C@@H](CC=C4C[C@@H](O)CC[C@@]43C)[C@@H]2CC[C@]12O[C@H]1C[C@H](C)CN[C@H]1[C@H]2C,14%,
CC=C(C)C(=O)O[C@H]1C(C)=C2[C@@H]3OC(=O)[C@@](C)(O)[C@@]3(O)[C@@H](OC(=O)CCC)C[C@](C)(OC(C)=O)[C@@H]2[C@@H]1OC(=O)CCCCCCC,-0.0676%,
O=C1OC(c2ccc(O)c(S(=O)(=O)O)c2)(c2ccc(O)c(S(=O)(=O)O)c2)c2c(Br)c(Br)c(Br)c(Br)c21,25.4%,
CC(=O)Nc1cc([As](=O)(O)O)ccc1O,-10.9%,
c1ccc(CN2CCNCC2)cc1,15.3%,
CCC(=O)O[C@H]1CC[C@H]2[C@@H]3CCC4=CC(=O)CC[C@]4(C)[C@H]3CC[C@]12C,-0.565%,
Oc1ccc2[nH]cc(CCCCN3CC=C(c4ccccc4)CC3)c2c1,22%,
Oc1ccc(Cl)cc1Cc1ccccc1,,45.5 µM (active) and 24.6 µM (active)
CN1CC[C@]23c4c5ccc(O)c4O[C@H]2[C@@H](O)CC[C@H]3[C@H]1C5,14.1%,
CCCC1CCCCN1 (stereo not given),-16.4%,
CCOC(=O)C1(c2ccccc2)CCN(CCc2ccc(N)cc2)CC1,-6.69%,
N#Cc1nn(-c2c(Cl)cc(C(F)(F)F)cc2Cl)c(N)c1S(=O)C(F)(F)F (stereo not given),-2.51%,
